From PubChem BioAssay (Tox21)
Records with an inconclusive call do not appear. Active and inactive are the calls of the source. Calls come from the whole dose curve. Positions of bridges follow the written chain, without caps; N, C: chain ends. Non-standard residues stand in square brackets, D forms with d. Residues, ends and D or L forms follow the SMILES beside them. hArg = N=C(N)NCCCC[C@H](N)C(=O)O; Mpa = O=C(O)CCS

Assay: qHTS assay for small molecule agonists of the p53 signaling pathway - cell viability (AID 651633);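 note: p53RE-bla HCT reporter cells with a stable beta-lactamase p53 reporter; nearly all actives have a fitted effect of over 30% in size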
Conditions: p53RE-bla HCT-116 viability, ATP luminescence, 16 h; series mostly up to 83.3 µM; activity change, negative = cytotoxicity: at the top concentration
From the text: National Center for Advancing Translational Sciences [NCATS]
NIH Chemical Genomics Center [NCGC]
U.S. Environmental Protection Agency [EPA]
National Institutes of Environmental Health Sciences [NIEHS]
National Toxicology Program [NTP]
U.S. Food and Drug Administration [FDA]
p53, a tumor suppressor protein, is activated following cellular insult, including DNA damage and other cellular stresses. The activation of p53 regulates cell fate by inducing DNA repair, cell cycle arrest, apoptosis, or cellular senescence. The activation of p53, therefore, is a good indicator of DNA damage and other cellular stresses. […] The activation of the reporter gene under culture conditions can be detected by fluorescence intensity. This cell line was used to screen the Tox21 compound library in a 1536-well plate format and to identify agonists that activate the p53 signaling pathway.
Tox21 Assay Protocol Summary:
The p53RE-bla cells were dispensed at 4,000 cells/5 ul/well in 1536-well black wall/clear bottom plates using a Multidrop dispenser. After the assay plates were incubated at a 37 C/5% CO2 incubator for 5 hours, 23 nL of compounds dissolved in DMSO, positive controls or DMSO only was transferred to the assay plate by a pin tool. The plates were incubated at 37 C for 16 hours. After 1 uL of LiveBLAzerTM B/G FRET substrate was added using a Flying Reagent Dispenser, the plates were incubated at room temperature for 2 hours, and fluorescence intensity was measured by an Envision plate reader.
For cell viability readout that measures cytotoxicity, 4 ul/well of CellTiter-Glo reagent was added into the assay plates using a Flying Reagent Dispenser. After 30 min incubation at room temperature, the luminescence intensity in the plates was measured using a ViewLux plate reader.
% is set by controls: 0 for no effect and ±100 for the full control effect.

SMILES	activity change, negative = cytotoxicity	outcome
C[Si]1(C)O[Si](C)(C)O[Si](C)(C)O[Si](C)(C)O[Si](C)(C)O1	16.5% (inactive)	
[O]=[Mo](=[O])=[O]	-6.74% [at 39.1 µM] (inactive)	
Cn1c(=O)c2c(ncn2CCO)n(C)c1=O	14.9% (inactive)	
CCn1cc(C(=O)O)c(=O)c2cnc(N3CCCC3)nc21	-4.98% [at 39.1 µM] (inactive)	
CC(C)C1OCCN1CCOC(=O)NCCCCCCNC(=O)OCCN1CCOC1C(C)C (stereo not given)	-4.47% (inactive)	
OC1OCCOC1O (stereo not given)	-20.7% (inactive)	
O=C(O)CSCC(=O)NC1CCSC1=O (stereo not given)	19.5% (inactive)	
NCC1(Cc2noc(=O)[nH]2)CCCCC1	15.7% (inactive)	
CC(C)c1ccc(C=O)cc1	10.5% (inactive)	
CCC(=O)c1c(O)cc(O)cc1O	13.3% (inactive)	
Cc1cccc(Cl)c1	9.46% (inactive)	
CC(C)(CO)C(O)C(=O)NCCCO (stereo not given)	-9.22% (inactive)	
CCCCOCCOC(=O)COc1ccc(Cl)cc1Cl	-5.31% (inactive)	
c1ccc(B(c2ccccc2)c2ccccc2)cc1	5.2% (inactive)	
CC(=O)O[Si](C)(OC(C)=O)OC(C)=O	-10.9% [at 95.3 µM] (inactive)	
CCCCOC(=O)[C@H](C)O	7.44% (inactive)	
NC(=O)[C@@H]1CSSCCC(=O)N[C@@H](CCCCN=C(N)N)C(=O)NCC(=O)N[C@@H](CC(=O)O)C(=O)N[C@@H](Cc2c[nH]c3ccccc23)C(=O)N2CCC[C@H]2C(=O)N1 ([Mpa][hArg]GDWPC-NH2; disulfide 1-7)	16% (inactive)	
O/N=C/C=N/O	14.3% (inactive)	
CCCCC1CCC(O)CC1 (stereo not given)	7.31% (inactive)	
COC(C)(OC)OC	12.3% (inactive)	

SMILES	activity change, negative = cytotoxicity	outcome
OCC(O)CN1CCN(c2ccccc2)CC1 (stereo not given)	18.3% (inactive)	
CC1c2ccccc2CN1NC(=O)c1ccc(Cl)c(S(N)(=O)=O)c1 (stereo not given)	9.07% (inactive)	
CCCCCCCCCCCCCCCCCCOCCO	-17.3% [at 39.1 µM] (inactive)	
C=CC(=O)OCC1CCCO1 (stereo not given)	22.9% (inactive)	
Cc1c(NC(=O)c2cccnc2)c(=O)n(-c2ccccc2)n1C	14.6% [at 39.1 µM] (inactive)	
CN(C)CCCCl	-17.5% [at 95.3 µM] (inactive)	
Cc1ccc2c(c1)C(=O)c1ccccc1C2=O	5.11% (inactive)	
COS(=O)(=O)O	18.9% (inactive)	
CC(=O)C(C)O (stereo not given)	-22.9% (inactive)	
CC(C)OC(=O)OCOP(=O)(CO[C@H](C)Cn1cnc2c(N)ncnc21)OCOC(=O)OC(C)C		inactive
CC1CC(=O)CC(C)(C)C1 (stereo not given)	6.2% (inactive)	
Cc1ccc(C)c([N+](=O)[O-])c1	-11.2% (inactive)	
CC12CCC(C1)C(C)(C)C2O (stereo not given)	4.28% (inactive)	
COC(=O)CCCCC(=O)O	-3.61% (inactive)	
CC(C)OC(=O)CCC(=O)OC(C)C	18.3% (inactive)	
C#CCN[C@@H]1CCc2ccccc21	7.63% (inactive)	
O=C[O][Al]([O]C=O)[O]C=O	19.9% (inactive)	
Cc1ccccc1C(N)=O	-18.9% (inactive)	
CC(=O)CCc1ccc(OC(C)=O)cc1	7.2% (inactive)	
Nc1nnnn1-c1ccccc1	11.6% (inactive)	
